Seven compounds from PubChem BioAssay (NCATS) can be followed below.

Values without a mark were called inactive. Results filed as inconclusive are left out. Active and inactive are the calls of the source. Calls follow the shape of the dose curve; as a rule, active = well fitted curve in the direction sought with a large enough effect; inconclusive = small, poorly fitted or top-dose-only effect, or another doubt; inactive = no such curve, though single readings can be large; an effect the other way counts as inactive or inconclusive.

The test system of assay [1] is Zika virus NS2B-NS3 protease (unlinked complex). Put plainly: Primary screen GU Rhodamine qHTS for Zika virus inhibitors: Unlinked NS2B-NS3 protease assay (AID 1347159). Also: % is scaled to controls: 0 for no effect and ±100 for the full control effect; nearly all actives have a fitted effect of over 60% in size. In short, it runs like this:
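Percent inhibition derives from the 15-min fluorescence change (ex 480, em 540 nm), normalized to no-enzyme and no-inhibitor wells. Reactions contained 25 nM NS2B-NS3 complex and 1.5 microM substrate in 10 mM Tris-HCl pH 8.0.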
Background: qHTS replaces the single test concentration by a dilution series.

For assay [2], the system named is Zika virus NS2B-NS3 protease (linked construct). Put plainly: Primary screen NINDS Rhodamine qHTS for Zika virus inhibitors (AID 1347160). Also: nearly all actives have a fitted effect of over 55% in size. Put shortly: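 In 10 mM Tris-HCl pH 8.0 containing 0.01% Tween 20, linked NS2B-NS3 protease (25 nM final) is exposed to test compounds for 15 min. Cleavage of 1.5 microM Rhodamine110 substrate is tracked by fluorescence over 15 min.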

The target in assay [3] is Calcium and integrin-binding protein 1 (Homo sapiens) (UniProt Q99828). Nature of the assay: Primary qHTS for Identification of Calcium Integrin Binding Protein 1 (CIB1) Competitor (AID 1508620). Also: top concentration of the series differs between compounds; % is scaled to controls: 0 for no effect and ±100 for the full control effect. In short, it runs like this: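 Fluorescence polarization competition: GST-tagged CIB1 (1 uM final) preincubated with compound 15 min at room temperature, then FITC-labelled alphaIIb peptide (100 nM final) added. After 15 min at room temperature, polarization read at Ex 480/Em 540.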
Calcium and integrin-binding protein 1 (Homo sapiens), sequence (Q99828 whole entry, looked up): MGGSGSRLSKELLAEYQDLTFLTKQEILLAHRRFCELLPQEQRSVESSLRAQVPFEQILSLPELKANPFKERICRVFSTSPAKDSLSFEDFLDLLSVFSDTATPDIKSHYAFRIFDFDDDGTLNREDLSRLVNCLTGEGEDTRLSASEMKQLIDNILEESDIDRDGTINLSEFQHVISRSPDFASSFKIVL

Assay [4] deals with Glutathione peroxidase 1 (Homo sapiens) (UniProt P07203). Nature of the assay: Primary qHTS Assay for Inhibitors of Recombinant Selenoprotein Glutathione Peroxidase 1 (GPX1) (AID 1845191). Also: nearly all actives have a fitted effect of over 65% in size. In short, it runs like this:
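GR-coupled assay: compounds preincubated 30 min at room temperature with GPX1, then reaction started with CHP; final 10 nM GPX1, 1 mM GSH, 0.5 mM CHP, 0.5 mM NADPH, 100 nM GR, 0.01% BSA, pH 7.5 Tris buffer. NADPH fluorescence (340/450 nm) read at 0 and 15 min.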

For assay [5], the target named is Phospholipid hydroperoxide glutathione peroxidase GPX4 (Homo sapiens) (UniProt P36969). Put plainly: Primary qHTS Assay for Inhibitors of Recombinant Selenoprotein Glutathione Peroxidase 4 (GPX4) (AID 1845192). Also: % is scaled to controls: 0 for no effect and ±100 for the full control effect; nearly all actives have a fitted effect of over 65% in size. In short, it runs like this: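 GR-coupled assay: recombinant GPX4 preincubated 30 min with compound at room temperature; final 200 nM GPX4, 1 mM GSH, 0.5 mM cumene hydroperoxide, 0.5 mM NADPH, 100 nM GR, 0.01% BSA, pH 7.5 Tris. NADPH fluorescence (340/450 nm) read at 0 and 15 min.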
Phospholipid hydroperoxide glutathione peroxidase GPX4 (Homo sapiens), sequence (P36969 whole entry, looked up): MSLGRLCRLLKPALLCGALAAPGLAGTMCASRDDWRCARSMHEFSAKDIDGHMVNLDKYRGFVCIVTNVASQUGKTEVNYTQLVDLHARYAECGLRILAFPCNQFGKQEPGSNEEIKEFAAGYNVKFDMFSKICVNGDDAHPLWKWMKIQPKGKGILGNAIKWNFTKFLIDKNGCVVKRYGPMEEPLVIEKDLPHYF

For assay [6], the target named is Luciferin 4-monooxygenase (Photinus pyralis) (UniProt P08659). Put plainly: Primary firefly luciferase (FLuc) qHTS assay for identification of artifact compounds. (AID 1845220). Also: nearly all actives have a fitted effect of over 60% in size. The conditions noted are these: outcome: dose series up to 54.1 µM unless noted. In short, it runs like this:
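Titrated compounds were incubated 15 min at RT, protected from light, with luciferin and ATP at 10 uM; reaction started with 10 nM FLuc, luminescence imaged at 5 min, and concentration-response fitted by Hill equation.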

The nature of assay [7]: Primary fluorescence-based thiol-reactive (MSTI) qHTS assay for identification of artifact compounds. (AID 1845221). Also: nearly all actives have a fitted effect of over 65% in size. Also: potency is read from the fitted curve at half-maximal effect. In short, it runs like this:
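Compounds were incubated 1 h at room temperature in the dark with the MSTI probe (4 uM) in PBS pH 7.4, 2% DMSO. Signals were normalized between Acetyl-MSTI and MSTI.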

Assay [8] has as its system Nanoluciferase (engineered Oplophorus gracilirostris luciferase). Nature of the assay: Primary Nanoluciferase (NLuc) qHTS assay for identification of artifact compounds. (AID 1845222).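 Also: NLuc secreted into diluted conditioned medium of S16 cells; 0% = DMSO and -100% = no enzyme.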 In short, it runs like this: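 qHTS format, against NLuc in S16 cell-conditioned medium. Nano-Glo substrate 1:100 was added after 15 min at room temperature. Luminescence was taken after a further 5 min.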

A further assay concerns CRL-7250. Nature of the assay: Cytotoxic Profiling of Annotated Libraries Using Quantitative High-Throughput Screening (AID 1296008). Also: nearly all actives have a fitted effect of over 60% in size. Also: potency is read from the fitted curve at half-maximal effect. As to max response: % is scaled to controls: 0 for no effect and ±100 for the full control effect. As to conditions: Five cell lines viability, CellTiter-Glo ATP luminescence, 48-72 h; max response: active compounds read low. In short, it runs like this:
(§1)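 Cells exposed to compounds for 48 or 72 hr at 37 degrees Celsius. Viability read as ATP-coupled luminescence with CellTiter-Glo after 10 min at room temperature.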

For the next assay, the system named is NIH3T3. Described as above. The conditions noted are these: Five cell lines viability, CellTiter-Glo ATP luminescence, 48-72 h; max response: active compounds read low. In short, it runs like this:
as §1
(Cellular ATP, detected with luciferase, serves as a proxy for viable cell number.)

The subject of another assay is C33A. Put plainly: Primary qHTS to identify gynecologic anti-cancer compounds using libraries of approved drugs and bioactive compounds (AID 1345084). Also: nearly all actives have a fitted effect of over 55% in size. Also: potency is read from the fitted curve at half-maximal effect. The conditions noted are these: Gynecologic cancer cell panel viability, ATPlite luminescence, 48 h; series mostly up to 57.5 µM. In short, it runs like this: (§2)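 Luminescence from the ATPlite ATP-monitoring reagent indicates viable cell number; lower signal means cytotoxicity. Cells received compound 16 h after seeding and were exposed for 48 h across five concentrations.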

The subject of the next assay is CASKI. Described as above. As to conditions: Gynecologic cancer cell panel viability, ATPlite luminescence, 48 h; series mostly up to 57.5 µM. Put shortly: as §2
For a further assay, the system named is Es-2. The description is as above. The conditions noted are these: Gynecologic cancer cell panel viability, ATPlite luminescence, 48 h; series mostly up to 57.5 µM. In short, it runs like this: as §2
The test system of the next assay is JEG-3. The description is as above. As to conditions: Gynecologic cancer cell panel viability, ATPlite luminescence, 48 h; series mostly up to 57.5 µM. In short, it runs like this:
as §2

The test system of a further assay is OV90. The assay is described as above. As to conditions: Gynecologic cancer cell panel viability, ATPlite luminescence, 48 h; series mostly up to 57.5 µM. In short, it runs like this: as §2
A further assay deals with CAOV3. The description is as above. The conditions noted are these: Gynecologic cancer cell panel viability, ATPlite luminescence, 48 h; series mostly up to 57.5 µM. In short, it runs like this: as §2
The next assay has as its system PA-1. The description is as above. The conditions noted are these: Gynecologic cancer cell panel viability, ATPlite luminescence, 48 h; series mostly up to 57.5 µM. Put shortly: as §2
The test system of a further assay is Tov-21-G. Described as above. The conditions noted are these: Gynecologic cancer cell panel viability, ATPlite luminescence, 48 h; series mostly up to 57.5 µM. In short, it runs like this:
as §2

For the next assay, the system named is Hek293T. Described as above. The conditions noted are these: Gynecologic cancer cell panel viability, ATPlite luminescence, 48 h, control line for the selectivity index; series mostly up to 57.5 µM. In short, it runs like this:
as §2

A further assay relates to Tov112D. The assay is described as above. The conditions noted are these: Gynecologic cancer cell panel viability, ATPlite luminescence, 48 h; series mostly up to 57.5 µM. In short, it runs like this:
as §2

Glutathione peroxidase 1 (Homo sapiens), sequence (P07203 whole entry, looked up): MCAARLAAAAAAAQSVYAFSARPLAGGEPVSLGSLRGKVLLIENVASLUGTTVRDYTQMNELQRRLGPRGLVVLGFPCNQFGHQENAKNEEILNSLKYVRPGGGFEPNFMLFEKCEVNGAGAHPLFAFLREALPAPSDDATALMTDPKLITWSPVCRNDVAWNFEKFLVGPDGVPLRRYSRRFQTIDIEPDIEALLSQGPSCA

Take `C[C@]12CC[C@H](O)C[C@@H]1CC[C@@H]1[C@@H]2CC[C@]2(C)[C@@H](C3=CC(=O)OC3)CC[C@]12O`: the Potency result in [1], in assay [2], in assay [3], in [4], in assay [5] and in [7] was “inactive” in each case. Also, the Potency result (in assay [8]; with CASKI; in the assay with JEG-3; in the assay with OV90) was “inactive” throughout. Moreover, the call in [6] was inactive. Further, the Potency in the assay on CRL-7250 was 4.53 µM (active); with C33A, 7.94 µM (active); with Es-2, 8.91 µM (active). Further, the max response in the assay on NIH3T3 is 3.54%.
Take `COC1CCCC(C)OC(=O)Cc2cc(O)cc(O)c2C(=O)C1` (stereo not given): the Potency entry in assay [1], in assay [2], in assay [3], in assay [4], in assay [5] and in [8] was “inactive” throughout. The Potency result in the assay with CAOV3, with CASKI, with OV90 and with Tov-21-G was “inactive” each time. In assay [6], the outcome was inactive. Besides, the Potency was 14.3 µM (active) with CRL-7250 and 11.2 µM (active) in the assay with PA-1.
In the case of `CC1=CC2OC3CC(O)[C@](C)([C@@]2(C)C(O)C1=O)[C@]31CO1` (stereo not given in full), the Potency result in assay [1], in [2], in [3], in [4], in assay [5] and in assay [7] was “inactive” in each case. Moreover, the Potency entry (in assay [8]; in the assay on CAOV3; in the assay with JEG-3) was “inactive” in each case. Further, the outcome in assay [6] was inactive. For the same compound, the Potency was 5.8 µM (active) in the assay with CRL-7250; 4.11 µM (active) with NIH3T3; 8.91 µM (active) with Es-2; 3.16 µM (active) in the assay with Hek293T; 3.16 µM (active) with PA-1.
With `C=C1C(=O)CC2OC2(C)CC2OC(=O)C(=C)C2C(O)C1OC(=O)/C(C)=C\C` (stereo not given), the Potency result in [2], in assay [3], in assay [4], in assay [5], in assay [7] and in assay [8] was “inactive” each time. Further, the Potency result in the assay with JEG-3, in the assay with OV90 and in the assay with Tov112D was “inactive” in each case. In [6], the compound was classed as inactive. Also, in the assay with CRL-7250, the Potency was 10.1 µM (active).
Regarding `COc1cc(O)c2c(c1)CCC[C@@H](O)[C@H](O)C(=O)/C=C\C[C@H](C)OC2=O`, the Potency entry in assay [1], in assay [2], in [3], in assay [4], in assay [5] and in assay [7] was “inactive” throughout. Besides, the Potency entry (in assay [8]; in the assay with PA-1) was “inactive” in each case. Besides, the call in assay [6] was inactive. The Potency with CRL-7250 was 5.08 µM (active); with Hek293T it was 11.2 µM (active); in the assay with Tov-21-G, 1.78 µM (active).
Take `CCOc1ccc(Oc2ccc(OCc3cc(F)ccc3F)cc2)c(N)c1`: the Potency entry in assay [1], in [2], in assay [3], in [4], in assay [5] and in [8] was “inactive” throughout. For the same compound, the Potency entry in the assay on C33A, in the assay on CAOV3, in the assay with CASKI, with Es-2, with Hek293T and in the assay on JEG-3 was “inactive” in each case. Further, the Potency result in the assay with OV90, in the assay with PA-1, with Tov-21-G and in the assay on Tov112D was “inactive” in each case. The outcome (in [6]; with CRL-7250) was inactive. Moreover, the Potency in assay [7] was 8.44 µM (active). Further, in the assay on NIH3T3, the max response was -0.81%.
In the case of `Fc1cc(F)c2c(c1)C1C=CCC1C(c1cccnc1)N2` (stereo not given), the Potency result in assay [1], in assay [2], in assay [3], in assay [5] and in assay [8] was “inactive” throughout. Further, in assay [6], the call was inactive. In addition, the Potency in the assay with CRL-7250 was 5.8 µM (active); with C33A it was 22.4 µM (active); in the assay on PA-1, 17.8 µM (active).
